# Assay results taken from PubChem BioAssay (NCI).
# The panel holds about 79,000 compounds, 15% with a hit somewhere; the sample as a whole holds those more often. A number with no mark means an inactive call. Activity calls are given as the source filed them. No stated cut-off is given here; in the data, active means growth inhibition above about 70%; inactive means the rest.
# Columns and labels:
# [1] = NCI Yeast Anticancer Drug Screen. Data for the sgs1 mgt1 strain (AID 161);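 further: 0% = growth of cultures given vehicle only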; settings: S. cerevisiae sgs1 mgt1 strain, active compounds read high
# Method in brief: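 Yeast cells carrying a defined DNA-repair defect were exposed to test compounds. Growth inhibition was measured relative to vehicle-treated controls.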
# [2] = NCI Yeast Anticancer Drug Screen. Data for the CLN2oe strain (AID 163);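 further: 0% = growth of vehicle-only control cultures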; settings: S. cerevisiae CLN2oe strain, active compounds read high
# Method in brief: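 Compound-treated yeast; growth vs vehicle ctrl = % inhibition. Genetically altered strain (cell-cycle control).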
# [3] = NCI Yeast Anticancer Drug Screen. Data for the cln2 rad14 strain (AID 165);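 further: 0% = growth equal to vehicle treated cultures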; settings: S. cerevisiae cln2 rad14 strain, active compounds read high
# Method in brief: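 Growth inhibition, relative to vehicle-treated controls, is the read-out. The test organism is a yeast strain with defined genetic alterations, cln2 rad14.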
# [4] = NCI Yeast Anticancer Drug Screen. Data for the bub3 strain (AID 167); settings: S. cerevisiae bub3 mutant strain, active compounds read high
# Method in brief: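 Readout: yeast growth inhibition, expressed relative to vehicle-only wells. The test organism is a mutant strain from a panel with lesions in DNA repair or checkpoint genes.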
# [5] = NCI Yeast Anticancer Drug Screen. Data for the wt2 strain (AID 169);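 further: 0% = growth of vehicle-treated yeast cultures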; settings: S. cerevisiae wt2 strain growth inhibition, active compounds read high
# Method in brief: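 Compound exposure of yeast; growth compared with vehicle controls; inhibition reported.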
# [6] = NCI Yeast Anticancer Drug Screen. Data for the mlh1 strain (AID 171);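 further: 0% = growth of vehicle-treated control cultures of the same strain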; settings: S. cerevisiae mlh1 strain growth inhibition, active compounds read high
# Method in brief: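 Compounds are applied to a genetically altered yeast strain, and its growth is compared with that of vehicle-treated cultures to give percent inhibition.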
# [7] = NCI Yeast Anticancer Drug Screen. Data for the sgs1 strain (AID 173);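 further: 0% = growth of vehicle-only control cultures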; settings: S. cerevisiae sgs1 mutant, active compounds read high
# Method in brief: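 Compounds applied to genetically altered yeast; growth compared with vehicle-treated cultures to give % inhibition.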
# [8] = NCI Yeast Anticancer Drug Screen. Data for the mlh1 rad18 strain (AID 175); settings: S. cerevisiae mlh1 rad18 strain growth inhibition, active compounds read high
# Method in brief: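 Cells of a genetically altered yeast strain, deficient in DNA damage repair, were treated with compound. Their growth was then compared with that of vehicle-treated cultures to give inhibition.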
# [9] = NCI Yeast Anticancer Drug Screen. Data for the rad18 strain (AID 177); settings: S. cerevisiae rad18 mutant growth inhibition, active compounds read high
# Method in brief: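 Compounds are applied to a repair-deficient yeast strain, and growth is compared with that of vehicle-treated cultures to give percent inhibition.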
# [10] = at 5.0 µM (retest, dose inferred, filed as 0.5)
# [11] = at 50.0 µM (retest, dose inferred, filed as 5.0)
smiles,measurement,setting,value
Nc1ccc(/C=C/c2ccc3cccnc3c2)cc1,growth inhibition,[1]; [10],3%
same,growth inhibition,[1]; [11],50%
same,growth inhibition,[1]; at 50.0 µM,46.2%
same,growth inhibition,[2]; at 1.2 µM,2%
same,growth inhibition,[2]; at 3.7 µM,2%
same,growth inhibition,[2]; at 11.0 µM,1%
same,growth inhibition,[2]; at 33.0 µM,-4%
same,growth inhibition,[2]; at 100.0 µM,0%
same,growth inhibition,[3]; [10],-5%
same,growth inhibition,[3]; [11],3%
same,growth inhibition,[3]; at 50.0 µM,-6.75%
same,growth inhibition,[4]; at 1.2 µM,5%
same,growth inhibition,[4]; at 3.7 µM,23%
same,growth inhibition,[4]; [10],24%
same,growth inhibition,[4]; at 11.0 µM,85% (active)
same,growth inhibition,[4]; at 33.0 µM,94% (active)
same,growth inhibition,[4]; [11],92% (active)
same,growth inhibition,[4]; at 50.0 µM,93.3% (active)
same,growth inhibition,[4]; at 100.0 µM,94% (active)
same,growth inhibition,[5]; at 1.2 µM,1%
same,growth inhibition,[5]; at 3.7 µM,8%
same,growth inhibition,[5]; at 11.0 µM,-2%
same,growth inhibition,[5]; at 33.0 µM,-4%
same,growth inhibition,[5]; at 100.0 µM,9%
same,growth inhibition,[6]; at 1.2 µM,-1%
same,growth inhibition,[6]; at 3.7 µM,-1%
same,growth inhibition,[6]; at 11.0 µM,-1%
same,growth inhibition,[6]; at 33.0 µM,-2%
same,growth inhibition,[6]; at 100.0 µM,21%
same,growth inhibition,[7]; at 1.2 µM,-1%
same,growth inhibition,[7]; at 3.7 µM,1%
same,growth inhibition,[7]; at 11.0 µM,3%
same,growth inhibition,[7]; at 33.0 µM,20%
same,growth inhibition,[7]; at 100.0 µM,46%
same,growth inhibition,[8]; [10],3%
same,growth inhibition,[8]; [11],20%
same,growth inhibition,[8]; at 50.0 µM,32.8%
same,growth inhibition,[9]; at 1.2 µM,1%
same,growth inhibition,[9]; at 3.7 µM,1%
same,growth inhibition,[9]; at 11.0 µM,11%
same,growth inhibition,[9]; at 33.0 µM,59%
same,growth inhibition,[9]; at 100.0 µM,77% (active)
